In paper PMC4336329 (PLoS ONE, 2015):
The whole screen tested about 310,000 compounds, of which about 14,000 (4.5%) showed an effect of 50% or more. The effect is printed as a negative number. This is one part of a sample in which strong results are shown more often than they occur.

Molecular target: human ether-à-go-go-related gene (hERG) potassium channel (human, UniProt Q12809)
Assay: primary screen, population patch clamp on CHO cells stably expressing hERG; higher = less effect of the substance
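Note: peak tail current of the secondary pulse compared with the same well before compound.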

Chain of human ether-à-go-go-related gene (hERG) potassium channel (Q12809 whole entry, looked up): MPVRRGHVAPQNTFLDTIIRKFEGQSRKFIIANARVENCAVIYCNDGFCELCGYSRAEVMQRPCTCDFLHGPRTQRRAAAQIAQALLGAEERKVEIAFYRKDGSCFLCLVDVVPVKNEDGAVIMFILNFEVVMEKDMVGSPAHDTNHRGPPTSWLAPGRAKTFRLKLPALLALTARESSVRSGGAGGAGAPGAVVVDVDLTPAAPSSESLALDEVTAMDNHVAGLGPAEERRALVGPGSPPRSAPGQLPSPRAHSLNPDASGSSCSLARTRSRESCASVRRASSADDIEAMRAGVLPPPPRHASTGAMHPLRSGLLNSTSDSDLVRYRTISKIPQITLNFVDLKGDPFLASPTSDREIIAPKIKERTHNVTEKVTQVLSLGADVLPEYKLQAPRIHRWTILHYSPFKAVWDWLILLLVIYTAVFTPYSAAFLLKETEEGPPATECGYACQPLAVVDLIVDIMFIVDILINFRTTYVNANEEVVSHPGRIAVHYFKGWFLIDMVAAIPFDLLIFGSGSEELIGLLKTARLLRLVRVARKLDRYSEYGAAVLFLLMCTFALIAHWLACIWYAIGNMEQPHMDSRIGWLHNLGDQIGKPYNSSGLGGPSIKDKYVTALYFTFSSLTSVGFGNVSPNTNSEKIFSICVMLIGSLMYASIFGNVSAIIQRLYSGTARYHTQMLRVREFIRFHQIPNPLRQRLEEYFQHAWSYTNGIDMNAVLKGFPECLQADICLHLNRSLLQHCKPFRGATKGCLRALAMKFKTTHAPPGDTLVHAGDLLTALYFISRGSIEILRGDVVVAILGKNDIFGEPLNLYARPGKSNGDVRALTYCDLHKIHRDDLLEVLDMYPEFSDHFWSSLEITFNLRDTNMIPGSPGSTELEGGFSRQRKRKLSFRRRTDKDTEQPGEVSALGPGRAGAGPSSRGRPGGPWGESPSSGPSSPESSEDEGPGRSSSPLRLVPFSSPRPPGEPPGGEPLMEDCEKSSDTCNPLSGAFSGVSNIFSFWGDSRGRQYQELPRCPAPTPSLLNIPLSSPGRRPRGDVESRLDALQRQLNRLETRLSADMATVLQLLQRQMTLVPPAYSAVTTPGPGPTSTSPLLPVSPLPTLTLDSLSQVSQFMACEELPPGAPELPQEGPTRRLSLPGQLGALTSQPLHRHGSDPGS

SMILES | hERG current change (%, negative = inhibition) at 10uM
O=C(COc1ccc2ccccc2c1)NNC(=O)c1ccc([N+](=O)[O-])cc1 | -1.08%
Cc1cc(Cl)ccc1OCC(=O)NNC(=O)C1CCN(c2ncnc3sc(C)c(C)c23)CC1 | 5.64%
O=c1nc(N2CCOCC2)ccn1-c1nc(-c2ccccc2)oc1-c1ccccc1 | -9.71%
COc1ccc(CN2CCN(Cc3cccn3-c3ncccn3)CC2CCO)c(C)c1C (centres unmarked) | -81.6%
Cc1ccc(S(=O)(=O)NCCC(=O)OCc2ccc([N+](=O)[O-])cc2)cc1C | -42.3%
CCn1cc(C(=O)NCc2ccccc2)c(=O)c2cc(F)c(N3CCN(C(=O)c4ccco4)CC3)cc21 | -39.6%
CCOc1cc(/C=N/NC(=O)N/N=C/c2ccc(O)c(OCC)c2)ccc1O | -10.1%
Cc1ccc(-n2c(=O)[nH]c3cc(C(=O)NC4CCN(Cc5ccccc5)CC4)ccc3c2=O)cc1 | 11.2%
COC1(OC)N=C(N)C2(C#N)C(c3ccc(F)cc3)C12C#N (centres unmarked) | 5%
N#CC(=C1SC=CS1)c1nc(-c2ccccc2)cs1 | 9.47%
O=C(NCC(c1ccco1)N1CCc2ccccc2C1)c1ccc([N+](=O)[O-])cc1 (centres unmarked) | -58.1%
Cc1ccc(OCC(=O)Nc2ccc(N3CCN(C(=O)c4ccco4)CC3)cc2)cc1 | -56.1%
Cc1ccc2c(c1)c1ncnc(N3CCN(c4ccccc4)CC3)c1n2C | -12.3%
N#C/C(C(=O)NCc1ccccc1)=C1/N=C(NC(=O)c2ccco2)c2ccccc21 | 10.3%
CS(=O)(=O)NNC(=O)c1cc2cc3ccccc3nc2s1 | 9.84%
CC(CN1C(C)CCCC1C)OC(=O)c1cccc(F)c1.Cl (centres unmarked) | -13%
CCN(CC)c1ccc(S(=O)(=O)N2CCOCC2)cc1NC(=O)CN1CCN(Cc2ccccc2)CC1.Cl | -45.7%
CCOc1ccc(S(=O)(=O)NCCC(=O)NCc2cccnc2)cc1 | 4.31%
NS(=O)(=O)c1ccc(CCNC(=O)c2ccc(-c3ccccc3)cc2)cc1 | 9.92%
CCCCOc1cc(C(=O)OCCN(CC)CC)ccc1N | -60.6%
CCN1CCc2c(OCC(=O)Nc3ccc4c(c3)OCCO4)cccc2C1=O | 5.28%
Cc1c(NC(=O)COC(=O)C23CC4CC(CC(O)(C4)C2)C3)c(=O)n(-c2ccccc2)n1C | 10.1%

SMILES | hERG current change (%, negative = inhibition) at 10uM
O=C1CC2CS(=O)(=O)CC2N1c1ccc(Cl)cc1Cl (centres unmarked) | 5.75%
Cc1c(NC(=O)CCC2CCCCC2)cc(C(=O)N2CCOCC2)cc1[N+](=O)[O-] | -10.2%
O=[N+]([O-])c1ccccc1Oc1ccc(S(=O)(=O)N2CCOCC2)cc1 | -63.8%
COc1ccccc1NC(=O)CN(Cc1ccco1)C(=O)c1cncc(Br)c1 | -22.4%
CCCNC(=O)c1cc2ccccc2c(=O)o1 | 10.8%
CS(=O)(=O)N1CCN(c2ccccc2NC(=O)c2ccc(Br)o2)CC1 | -36.3%
Cc1cc(NC(=O)c2cccnc2)ccc1NC(=O)c1cc2ccccc2o1 | 11.1%
Cc1nn(-c2ccccc2)c(Cl)c1C(=O)NCCCCNC(=O)c1c(C)nn(-c2ccccc2)c1Cl | -2.76%
CNCCOc1ccccc1-c1ccccc1.O=C(O)C(=O)O | -5.68%
CC(=O)Nc1ccc(NC(=O)CSc2nccn2Cc2ccc(Cl)cc2)cc1 | -9.56%
CSCCCNC(=O)c1ccc(OC2CCN(CCc3ccccc3)CC2)cc1 | -75.2%
CCCCC(CC)CNC(=O)c1cccs1 (centres unmarked) | 8.33%
CCOC(=O)c1ccc(S(=O)(=O)N2CCN(c3ccccn3)CC2)cc1 | 8.95%
O=C(NCCc1c[nH]c2ccccc12)C(=O)NCC(c1ccco1)N1CCN(c2ccc(F)cc2)CC1 (centres unmarked) | 7.65%
O=C(c1ccco1)N1CCN(c2nc(C3CC3)nc3sc4c(c23)CCCC4)CC1 | -29.7%
CN(CC(=O)Nc1ccccc1Br)C(=O)c1cc(S(=O)(=O)N(C)C)ccc1N1CCCC1 | -8.64%
C[C@H]1CN=C(Nc2ccccc2)N1CC1CCCCC1 | 0.474%
CCNc1nc(SC(C)C(=O)Nc2ccccc2)nc(N(C)C)n1 (centres unmarked) | 11.8%
O=C1NC(=O)C(CCc2ccncc2)(Cc2cccc(Cl)c2Cl)C(=O)N1c1ccc(Br)cc1 (centres unmarked) | -11%
COc1ccc(S(=O)(=O)NCc2ccccn2)cc1NC(=O)c1ccc(C)cc1 | -16.5%
Cc1ccc(CNC(=O)Cn2cccc2C(=O)c2ccccc2C)cc1 | -7.1%
Cc1ccc(S(=O)(=O)N2CCN(C(=O)COC(=O)c3ccc(Br)o3)CC2)c(C)c1 | -10.3%

SMILES | hERG current change (%, negative = inhibition) at 10uM
O=C(OCc1ccccc1)N1CCOCCN(C(=O)OCc2ccccc2)CCOCC1 | -64%
Cn1c(SCC(=O)N2CCCCC2)nc2cccnc21 | 22.2%
COc1ccccc1OCC(=O)NNC(=O)C1CCN(c2ncnc3sc(C)c(C)c23)CC1 | 10.5%
Cc1ccc(N(CC(O)COCc2ccco2)S(=O)(=O)c2ccc(C)cc2)cc1 (centres unmarked) | -11.1%
CC1CCN(CC(=O)Nc2ccccc2Sc2ccccc2)CC1 | -5.71%
COCCN(CC1CCCN(C2Cc3ccccc3C2)C1)C(=O)CCC(F)(F)F (centres unmarked) | -55.4%
COc1ccc(CCN2C(=O)CC(Cc3ccccc3)C2=O)cc1OC (centres unmarked) | -17.2%
Cc1cccc(NC(=O)CSc2ccc(-c3ccco3)nn2)c1 | -59.5%
Cl.c1cc(CNC23CC4CC(CC(C4)C2)C3)ccn1 | -20.2%
Cc1cc(C)nc(N2CCC(C(=O)Nc3ccc4c(c3)OCO4)CC2)n1 | -5.31%
O=C(O)C(Cc1ccccc1)N1C(=O)/C(=C/c2ccccc2)SC1=S (centres unmarked) | -0.221%
COc1ccc(NC(=O)CCc2nnc3ccc(N4CCC(C)CC4)nn23)cc1 | -22.9%
O=C(COc1cc(F)ccc1[N+](=O)[O-])Nc1ccc2c(c1)OCO2 | 1.25%
COc1ccccc1NC(=O)c1cc2c(CO)cnc(C)c2oc1=Nc1ccc(OC)c(OC)c1 | 13.3%
Cl.c1ccc(N2CCN(c3nc(NCc4ccco4)c4ccccc4n3)CC2)cc1 | -73.6%
COc1ccccc1NC(=O)c1ccc(Br)c(S(=O)(=O)N2CCCC2)c1 | -2.36%
COc1ccc2nc(C)cc(N/N=C/c3ccc(F)cc3)c2c1 | 0.337%
O=C(Cc1ccccc1)N1CCN=C1SCc1ccc([N+](=O)[O-])cc1 | -55.5%
COc1cccc(/C=C/C(=O)c2ccc3c(c2)OCO3)c1OC | 1.82%
CCOc1ccc(NC(=NCc2ccc3c(c2)OCO3)SC2CC(=O)N(c3ccc(OCC)cc3)C2=O)cc1 (centres unmarked) | -1.29%
O=C(O)CN1C(=O)CSc2ccccc21 | -30.6%
CSc1ccc(/C=C/C(=O)c2ccc(NC(C)=O)cc2)cc1 | 12.6%

SMILES | hERG current change (%, negative = inhibition) at 10uM
CC(=O)Nc1ccccc1-c1nc2ccc(C(=O)N3CCN(c4cc(C)ccc4C)CC3)cc2[nH]c1=O | -23.5%
CCOC(=O)C1(Cc2ccc(Cl)cc2)CCN(C(=O)CCc2cnccn2)CC1 | -50%
O=[N+]([O-])c1ccc(S(=O)(=O)Nc2ccc(-c3ccc(N4CCOCC4)nn3)cc2)cc1 | -7.79%
CCOC(=O)N1CCN(S(=O)(=O)c2cc3c(cc2C)NC(=O)CO3)CC1 | -36.2%
Cc1cccc2sc(N(CCCN(C)C)C(=O)CCc3ccccc3)nc12.Cl | -54.1%
Nc1nc(Sc2ncccc2[N+](=O)[O-])n[nH]1 | 3.27%
COc1ccc2cc(C)c(SCC(=O)Nc3cc(C)on3)nc2c1 | 6.5%
CCOc1ccc(S(=O)(=O)Nc2cccc(C(=O)NCCCn3ccnc3)c2)cc1 | 10.5%
CC(C)c1ccc2c(c1)C(N1CCNCC1)Cc1ccc(F)cc1S2.O.O=C(O)/C=C\C(=O)O (centres unmarked) | 5.51%
COc1ccccc1N1C(=O)c2ccc(C(=O)Nc3ccc(F)cc3)cc2C1=O | 1.07%
COc1ccc(NC(=O)C2CCN(C(=O)[C@@H]3Cc4ccccc4CN3)CC2)cc1 | -38.2%
C=C(C)CNC(=S)N/N=C(\C)c1ccc(-n2ccnc2)cc1 | -37.7%
CC1Cc2ccccc2N1C(=O)CN1CCC(n2nnc3cc(C(F)(F)F)ccc32)CC1 (centres unmarked) | -67.2%
CCN1CCN(c2ccc(S(=O)(=O)N3CCCCC3)cc2NC(=O)c2ccc(F)cc2)CC1 | -56.5%
COc1cc(OC)c(OC)cc1CCC(C)NCCC(c1ccccc1)c1ccccc1.Cl (centres unmarked) | -71.1%
NC(=O)N/N=C/c1cn(-c2ccccc2)nc1-c1cccs1 | -38.8%
CCCn1c(=N)n(CC(O)COc2ccc(C)cc2)c2ccccc21.Cl (centres unmarked) | -89%
O=C(CN(CC1CCCO1)C(=O)CNS(=O)(=O)c1ccccc1)NCc1ccc(F)cc1 (centres unmarked) | 11.9%
Cc1ccccc1OCC(=O)NCCS(=O)(=O)N1CCN(c2ccc(F)cc2)CC1 | -66.6%
CN(C)S(=O)(=O)c1cccc(C(=O)NC2CCSc3ccccc32)c1 (centres unmarked) | -5.74%
